# Values joined by “and” are separate entries in the source; they are usually repeats but may differ in a detail not shown here. Identical values can stand only once. Inconclusive results are not listed. Active and inactive are the calls of the source.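 The calls were made as follows, unless noted: active = normalized viability below 100% at a tested concentration; inactive = the rest.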
# Key:
# [1] = viability loss in pontine glioma line – cell-based, SU-DIPG-XVII, MIPE5.0, CellTiter-Glo, qHTS, dose response (AID 1347060; cut-off not given, nearly all actives have AC50 up to about 26 µM;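 as to AC50: cells exposed to compound for 48 hours before viability readout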); details: CellTiter-Glo ATP luminescence
# [2] = viability loss in pontine glioma line – cell-based, SU-DIPG-XIII, MIPE4.0, CellTiter-Glo, qHTS, dose response (AID 1347061; cut-off not given, nearly all actives have AC50 up to about 37 µM;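 also: cells exposed to compound for 48 hours before readout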); details: CellTiter-Glo ATP luminescence
# [3] = viability loss in pontine glioma line – cell-based, SU-DIPG-IV, MIPE4.0, CellTiter-Glo, qHTS, dose response (AID 1347063; cut-off not given, nearly all actives have AC50 up to about 30 µM;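 also: compound exposure lasted 48 hours before the viability readout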); details: CellTiter-Glo ATP luminescence
# [4] = viability loss in pontine glioma line – cell-based, SU-DIPG-XIII, MIPE5.0, CellTiter-Glo, qHTS, dose response (AID 1347064; cut-off not given, nearly all actives have AC50 up to about 23 µM;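 as to AC50: cells exposed to compound for 48 hours before the viability read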); details: CellTiter-Glo ATP luminescence
# [5] = viability loss in pontine glioma line – cell-based, SU-DIPG-XXV, MIPE5.0, CellTiter-Glo, qHTS, dose response (AID 1347065; cut-off not given, nearly all actives have AC50 up to about 26 µM;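 also: cells exposed to compound for 48 hours before ATP readout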); details: CellTiter-Glo ATP luminescence
# [6] = growth inhibition of DIPG cells – cell-based, MIPE4.0 library, CellTiter-Glo luminescence, qHTS (AID 1347066; cut-off not given, nearly all actives have AC50 up to about 30 µM;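 also: cells exposed to compound for 48 hours before readout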); details: SU-DIPG-VI viability, CellTiter-Glo ATP luminescence
# [7] = JHH-DIPG-1 glioma cell viability, MIPE5.0 library, CellTiter-Glo luminescence, qHTS (AID 1347067; cut-off not given, nearly all actives have AC50 up to about 26 µM;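 also: cells exposed to compound for 48 hours before readout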); details: JHH-DIPG-1 glioma viability, CellTiter-Glo ATP luminescence
# [8] = growth inhibition of DIPG cells – cell-based, MIPE5.0 library, qHTS (AID 1347068; cut-off not given, nearly all actives have IC50 up to about 30 µM;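 as to IC50: cells exposed to compound for 48 hours before viability readout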); details: SU-DIPG-XXV viability
# [9] = viability loss in pontine glioma line – cell-based, JHH-DIPG-1, MIPE4.0, CellTiter-Glo, qHTS, dose response (AID 1347062; cut-off not given, nearly all actives have AC50 up to about 27 µM;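 as to AC50: cells exposed to compound for two days before readout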); details: JHH-DIPG-1 viability, CellTiter-Glo ATP luminescence
# [10] = viability loss with induced miR-34 in A549 – imaging, A549 dox-inducible miR-34, nuclei and caspase counts, primary screen (AID 1347080;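 active = compounds whose cell count with miR-34 switched on is under 0.7 times the count with it off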); details: A549 miR-34 inducible, Hoechst nuclei count, 48 h
# [11] = MELAS cybrid and Rieske KO viability enhancers – cell-based, MELAS cybrids, Rieske KO mouse fibroblasts, CellTiter-Glo, primary screen (AID 1508586;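 active = mean z-score across replicates of 1.96 or higher in either the MELAS or the Rieske mutant cell line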;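 also: z relative to plate mean and SD of compound and empty wells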); details: low glucose
# [12] = compounds altering HSF1 focus formation in cells – imaging, Selleck Cancer Library (AID 1347162; in the data active = plate-normalised HSF1 focus index below about 0.46); details: human cells, HSF1 nuclear foci imaging, at 10 µM; SSMD: measured here: HSF1 foci SSMD mean; cell count: measured here: cell number; plate-normalised HSF1 focus index: stronger effect = lower value
# [13] = drug combination growth inhibition, ovarian cancer – cell-based, oncology-focused library, rucaparib conditional, profiling panel (AID 1508598); details: patient-derived ovarian cancer cells, CellTiter-Glo viability, 144 h, stronger effect = lower value
# [14] = stronger effect = lower value, cell number ratio, induced over uninduced
# [15] = measured here: relative caspase fold change +Dox/-Dox
# [16] = measured here: total cells with miR-34 induction, stronger effect = lower value
# [17] = measured here: total cells without miR-34 induction
# [18] = MELAS cybrid survival, CellTiter-Glo 48 h, stronger effect = higher value
# [19] = Rieske KO mouse fibroblast survival, CellTiter-Glo 72 h
smiles,measurement,setting,value
C[C@](Cc1c[nH]c2ccccc12)(NC(=O)OC1C2CC3CC(C2)CC1C3)C(=O)NC[C@H](NC(=O)CCC(=O)O)c1ccccc1 (stereo not given in full),outcome,[1],inactive
same,outcome,[2],inactive
same,outcome,[3],inactive
same,outcome,[4],inactive
same,outcome,[5],inactive
same,outcome,[6],inactive
same,outcome,[7],inactive
same,outcome,[8],inactive
CNC(=O)c1ccc2cc(C3(O)CCn4cncc43)ccc2c1 (stereo not given),outcome,[1],inactive
same,outcome,[2],inactive
same,outcome,[9],inactive
same,outcome,[4],inactive
same,outcome,[6],inactive
same,outcome,[7],inactive
same,outcome,[8],inactive
same,fold change,[10]; [14],0.927 (inactive)
same,fold change,[10]; [15],0.607
same,cell count,[10]; [16],8020
same,cell count,[10]; [17],8650
same,z-score,[11]; [18],0.566 (inactive)
same,z-score,[11]; [19],-0.147
Cc1cnc(-c2cc(N3CCN(C(=O)CCS(C)(=O)=O)CC3)ncc2Cl)c(C)c1,outcome,[1],inactive
same,outcome,[2],inactive
same,outcome,[3],inactive
same,outcome,[4],inactive
same,outcome,[5],inactive
same,outcome,[6],inactive
same,outcome,[7],inactive
same,outcome,[8],inactive
same,fold change,[10]; [14],0.856 (inactive)
same,fold change,[10]; [15],0.666
same,cell count,[10]; [16],8550
same,cell count,[10]; [17],10000
same,z-score,[11]; [18],-0.296 (inactive)
same,z-score,[11]; [19],0.28
C=C1CCC2[C@](C)(CO)C(O)CC[C@]2(C)C1C/C=C1/C(=O)OCC1O (stereo not given in full),AC50,[1],16.6 µM (active)
same,outcome,[2],inactive
same,outcome,[3],inactive
same,AC50,[4],16.6 µM (active)
same,AC50,[5],13.2 µM (active)
same,outcome,[6],inactive
same,AC50,[7],13.2 µM (active)
O=c1c(O)c(-c2cc(O)c(O)c(O)c2)oc2cc(O)cc(O)c12,outcome,[1],inactive
same,outcome,[2],inactive
same,outcome,[9],inactive
same,outcome,[5],inactive
same,outcome,[6],inactive
same,outcome,[7],inactive
same,fold change,[10]; [14],1.07 (inactive) and 0.861 (inactive) and 0.936 (inactive)
same,fold change,[10]; [15],0.806 and 1.45 and 0.825
same,cell count,[10]; [16],8570 and 8710 and 9810
same,cell count,[10]; [17],8020 and 10100 and 10500
same,z-score,[11]; [18],-0.358 (inactive)
same,z-score,[11]; [19],0.188
NC1(C(=O)N[C@@H](CCO)c2ccc(Cl)cc2)CCN(c2ncnc3[nH]ccc23)CC1,AC50,[1],14.8 µM (active)
same,AC50,[2],14.8 µM (active)
same,AC50,[3],0.662 µM (active)
same,AC50,[4],1.48 µM (active)
same,AC50,[5],2.09 µM (active)
same,IC50,[8],3.72 µM (active)
Nc1nc(NCCNc2ncc(-n3ccnc3)c(-c3ccc(Cl)cc3Cl)n2)ccc1[N+](=O)[O-],AC50,[1],11.8 µM (active)
same,outcome,[2],inactive
same,AC50,[3],5.26 µM (active)
same,AC50,[4],13.2 µM (active)
same,AC50,[5],8.33 µM (active)
same,AC50,[7],11.8 µM (active)
same,outcome,[8],inactive
CC1(C)S[C@H]2[C@H](NC(=O)[C@@H](N)c3ccc(O)cc3)C(=O)N2[C@H]1C(=O)O,outcome,[1],inactive
same,AC50,[2],23.5 µM (active)
same,AC50,[9],1.32 µM (active)
same,outcome,[5],inactive
same,outcome,[6],inactive
same,outcome,[7],inactive
same,outcome,[8],inactive
Cc1c(CN2CCN(S(C)(=O)=O)CC2)sc2c(N3CCOCC3)nc(-c3cnc(N)nc3)nc12,AC50,[1],0.661 µM (active)
same,AC50,[2],0.332 µM (active)
same,AC50,[3],0.0235 µM (active)
same,AC50,[4],0.525 µM (active)
same,AC50,[5],0.166 µM (active)
same,AC50,[6],0.526 µM (active)
same,AC50,[7],1.05 µM (active)
Cc1cccc(-c2[nH]c(C(C)(C)C)nc2-c2ccc3nccnc3c2)n1,outcome,[1],inactive
same,AC50,[2],2.35 µM (active)
same,AC50,[3],20.9 µM (active)
same,AC50,[4],9.34 µM (active)
same,AC50,[5],10.5 µM (active)
same,AC50,[6],4.69 µM (active)
same,AC50,[7],5.9 µM (active)
same,outcome,[8],inactive
same,fold change,[10]; [14],1.02 (inactive) and 0.895 (inactive)
same,fold change,[10]; [15],0.491 and 0.704
same,cell count,[10]; [16],4120 and 3500
same,cell count,[10]; [17],4050 and 3910
same,SSMD,[12],1.52
same,cell count,[12],7730
same,plate-normalised HSF1 focus index,[12],1.09 (inactive)
same,z-score,[11]; [18],-0.318 (inactive)
same,z-score,[11]; [19],-0.927
same,viability,"[13]; at 0.000305 µM, OCI-C5x cells, with rucaparib 10 µM, 100% = cells with rucaparib alone",121% (inactive)
same,viability,"[13]; at 0.000305 µM, OCI-C5x cells, without rucaparib",111% (inactive)
same,viability,"[13]; at 0.000305 µM, OCI-P5x cells, with rucaparib 20 µM, 100% = cells with rucaparib alone",101% (inactive)
same,viability,"[13]; at 0.000305 µM, OCI-P5x cells, without rucaparib",95.1% (active)
same,viability,"[13]; at 0.00122 µM, OCI-C5x cells, with rucaparib 10 µM, 100% = cells with rucaparib alone",106% (inactive)
same,viability,"[13]; at 0.00122 µM, OCI-C5x cells, without rucaparib",112% (inactive)
same,viability,"[13]; at 0.00122 µM, OCI-P5x cells, with rucaparib 20 µM, 100% = cells with rucaparib alone",100% (active)
same,viability,"[13]; at 0.00122 µM, OCI-P5x cells, without rucaparib",98.3% (active)
same,viability,"[13]; at 0.00488 µM, OCI-C5x cells, with rucaparib 10 µM, 100% = cells with rucaparib alone",120% (inactive)
same,viability,"[13]; at 0.00488 µM, OCI-C5x cells, without rucaparib",113% (inactive)
same,viability,"[13]; at 0.00488 µM, OCI-P5x cells, with rucaparib 20 µM, 100% = cells with rucaparib alone",99.5% (active)
same,viability,"[13]; at 0.00488 µM, OCI-P5x cells, without rucaparib",98.9% (active)
same,viability,"[13]; at 0.0195 µM, OCI-C5x cells, with rucaparib 10 µM, 100% = cells with rucaparib alone",119% (inactive)
same,viability,"[13]; at 0.0195 µM, OCI-C5x cells, without rucaparib",116% (inactive)
same,viability,"[13]; at 0.0195 µM, OCI-P5x cells, with rucaparib 20 µM, 100% = cells with rucaparib alone",103% (inactive)
same,viability,"[13]; at 0.0195 µM, OCI-P5x cells, without rucaparib",95% (active)
same,viability,"[13]; at 0.0781 µM, OCI-C5x cells, with rucaparib 10 µM, 100% = cells with rucaparib alone",121% (inactive)
same,viability,"[13]; at 0.0781 µM, OCI-C5x cells, without rucaparib",111% (inactive)
same,viability,"[13]; at 0.0781 µM, OCI-P5x cells, with rucaparib 20 µM, 100% = cells with rucaparib alone",101% (inactive)
same,viability,"[13]; at 0.0781 µM, OCI-P5x cells, without rucaparib",97.3% (active)
same,viability,"[13]; at 0.313 µM, OCI-C5x cells, with rucaparib 10 µM, 100% = cells with rucaparib alone",119% (inactive)
same,viability,"[13]; at 0.313 µM, OCI-C5x cells, without rucaparib",111% (inactive)
same,viability,"[13]; at 0.313 µM, OCI-P5x cells, with rucaparib 20 µM, 100% = cells with rucaparib alone",112% (inactive)
same,viability,"[13]; at 0.313 µM, OCI-P5x cells, without rucaparib",102% (inactive)
same,viability,"[13]; at 1.25 µM, OCI-C5x cells, with rucaparib 10 µM, 100% = cells with rucaparib alone",124% (inactive)
same,viability,"[13]; at 1.25 µM, OCI-C5x cells, without rucaparib",117% (inactive)
same,viability,"[13]; at 1.25 µM, OCI-P5x cells, with rucaparib 20 µM, 100% = cells with rucaparib alone",121% (inactive)
same,viability,"[13]; at 1.25 µM, OCI-P5x cells, without rucaparib",98.6% (active)
same,viability,"[13]; at 5 µM, OCI-C5x cells, with rucaparib 10 µM, 100% = cells with rucaparib alone",139% (inactive)
same,viability,"[13]; at 5 µM, OCI-C5x cells, without rucaparib",142% (inactive)
same,viability,"[13]; at 5 µM, OCI-P5x cells, with rucaparib 20 µM, 100% = cells with rucaparib alone",120% (inactive)
same,viability,"[13]; at 5 µM, OCI-P5x cells, without rucaparib",90.7% (active)

# From PubChem BioAssay
